Laboratory results from PubChem BioAssay AID2158 (National Center for Advancing Translational Sciences (NCATS), 2009).
Several values for one entry are separate records, joined by “and”; a condition that tells them apart may be missing. Identical values can stand only once. Records with an inconclusive call do not appear. Activity calls are given as the source filed them. Calls follow the shape of the dose curve; as a rule, active = well fitted inhibition curve with a large enough effect; inconclusive = small, poorly fitted or top-dose-only effect; inactive = no such curve, though single readings can be large or run the other way.

Each molecule was assayed against Cruzipain (Trypanosoma cruzi) (UniProt P25779) (assay: Confirmation qHTS Assay for Inhibitors of Cruzain). Settings: purified cruzain, Z-FR-AMC fluorescence, 0.01% Triton.
Summary of the method: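 Purified cruzain, 1.5 nM, pre-incubated 15 min at room temperature with compound in 100 mM sodium acetate pH 5.5, 5 mM DTT, 0.01% Triton X-100. Then 2 uM Z-FR-AMC added; AMC fluorescence (ex 360/em 450 nm) increase over 60 s gave reaction progress.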
Also: nearly all actives have a fitted effect of over 40% in size.
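For activity change, negative = inhibition in this document: plate controls were uninhibited enzyme control for no effect and buffer wells lacking enzyme for full effect.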
Potency is read from the fitted curve at half-maximal effect.

Chain of Cruzipain (Trypanosoma cruzi) (P25779 123-467 limits assumed): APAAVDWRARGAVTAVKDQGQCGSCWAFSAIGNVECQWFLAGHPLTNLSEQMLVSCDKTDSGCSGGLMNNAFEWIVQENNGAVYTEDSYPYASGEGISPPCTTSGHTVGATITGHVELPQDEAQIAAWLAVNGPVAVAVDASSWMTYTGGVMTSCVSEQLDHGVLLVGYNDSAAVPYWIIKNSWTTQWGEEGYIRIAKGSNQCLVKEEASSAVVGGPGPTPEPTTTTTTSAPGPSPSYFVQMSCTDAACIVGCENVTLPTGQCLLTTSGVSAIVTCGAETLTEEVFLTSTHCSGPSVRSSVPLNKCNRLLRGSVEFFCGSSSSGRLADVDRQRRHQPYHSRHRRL

| Structure (SMILES) | Potency | activity change, negative = inhibition |
| --- | --- | --- |
| N#Cc1nc(Nc2cc(Cl)cc(Cl)c2)nc(NC2CCCC2)n1 | 0.398 µM (active) | – |
| N#Cc1nc(N)nc(N2CCCCC2)n1 | 7.94 µM (active) | – |
| O=C(NCc1nnc(C(=O)Nc2ccc(C(F)(F)F)cc2Cl)o1)c1ccccc1 | – | -7.13% (inactive) |
| COc1ccccc1OCCCn1c(CCNC(=O)C2CCCCC2)nc2ccccc21 | 0.708 µM (active) | – |
| CC(C)(C)c1ccc(OCCn2c(CCNC(=O)C3CCCCC3)nc3ccccc32)cc1 | 6.31 µM (active) | – |
| N#Cc1c(NC(=O)CSc2ncnc3c2cnn3-c2ccccc2Cl)sc2c1CCCC2 | – | -1.46% (inactive) |
| O=C(CNC(=O)C1CCCCC1)OCC(=O)c1ccc(F)cc1 | 2.51 µM (active) | – |
| Cn1nc(-c2ccncc2)nc2c(=O)n(C)c(=O)nc1-2 | 0.891 µM (active) | – |
| C/C(CC(=O)Nc1ccc(Cl)c(Cl)c1)=N\NC(N)=S | 1.12 µM (active) | – |
| N#Cc1nc(Nc2ccc(C(F)(F)F)cc2)nc(NC2CCCC2)n1 | – | 2.22% (inactive) |
| CC(C)(C)OC(=O)CC(=O)NNC(=O)c1nc2ccccc2[nH]1 | – | 3.76% (inactive) |
| Cc1cccc(Nc2nc(C#N)nc(NC3CCCC3)n2)c1 | 0.126 µM (active) | – |
| O=C(NCc1ccco1)c1ccc2nc3sc4c(c3c(=O)n2c1)CCCC4 | 28.2 µM (active) | – |
| CCC(C)[C@@H](NC(=O)OC(C)(C)C)c1nnc(S(=O)(=O)Cc2cccc(C)c2)o1 (stereo partly drawn) | 14.1 µM (active) | – |
| Cc1ccc2[nH]c(=O)c(CN(Cc3ccccc3)Cc3nnnn3Cc3ccccc3)cc2c1 | – | -15.4% (inactive) |
| c1ccc2cc3c(NCCN4CCOCC4)ccnc3cc2c1 | – | -21.6% (inactive) |
| N#Cc1nc(NCC(F)F)c2ncn(-c3cc(F)cc(F)c3)c2n1 | 0.0562 µM (active) | – |
| O=C(NCC1CC1)c1ccc2nc(-c3ccoc3)c(-c3ccoc3)nc2c1 | – | -15.5% (inactive) |
| COc1cccc(C)c1NC(=O)C(OC(=O)CNC(=O)c1ccccc1)c1ccccc1 (stereo not drawn) | 25.1 µM (active) | – |

| Structure (SMILES) | Potency | activity change, negative = inhibition |
| --- | --- | --- |
| Cc1ccccc1Nc1nc(C#N)nc(NC2CCCC2)n1 | 0.708 µM (active) | – |
| O=C(Nc1nc(-c2ccc(S(=O)(=O)N3CCCCCC3)cc2)cs1)c1cccs1 | – | -3.12% (inactive) |
| O=C1NN(c2ccc(Cl)c(Cl)c2)C(=O)/C1=C/c1cccc(OC(=O)c2cccs2)c1 | 35.5 µM (active) | – |
| CC1CN(c2oc(-c3cccs3)nc2C#N)CC(C)O1 (stereo not drawn) | – | -79.4% (inactive) |
| CN(C)c1nc(C#N)nc(N2CCOCC2)n1 | 10 µM (active) and 8.91 µM (active) | – |
| CC(C)(C)OC(=O)NCc1nnc(C(C(=O)OCc2ccccc2)c2ccccc2)s1 (stereo not drawn) | – | -11.8% (inactive) |
| O=C(NCc1nnc(-c2cc3ccccc3[nH]2)s1)c1ccccc1 | – | 1% (inactive) |
| Nc1ccc2c(c1)C(=O)C(=O)c1ccccc1-2 | – | -54.3% (inactive) |
| COc1ccccc1C(=O)NCC(=O)OCC(=O)c1cccc2ccccc12 | 31.6 µM (active) | – |
| O=C(CNC(=O)C1CCCCC1)OC(C(=O)c1ccccc1)c1ccccc1 (stereo not drawn) | 1.26 µM (active) | – |
| CCc1ccc(OCCCn2c(CCNC(=O)C3CCCCC3)nc3ccccc32)cc1 | 1.41 µM (active) | – |
| O=C(Cc1nnc(-c2cc3ccccc3[nH]2)o1)Nc1cc(C(F)(F)F)ccc1Cl | – | -3.28% (inactive) |
| O=C(CNC(=O)c1ccccc1)OC(CCc1ccccc1)C(=O)Nc1cc(C(F)(F)F)ccc1Cl (stereo not drawn) | 7.94 µM (active) | – |
| C/C(CC(=O)Nc1cc(Cl)ccc1Cl)=N\NC(N)=S | 1.12 µM (active) | – |
| O=C(NNC(=O)c1nc2ccccc2[nH]1)OCc1ccccc1 | – | -7.65% (inactive) |
| CC(C)Nc1nc(C#N)nc(NC(C)C)n1 | 28.2 µM (active) | – |
| COc1cccc(-c2nn3c(-c4cc(C)[nH]n4)nnc3s2)c1 | – | -5.64% (inactive) |
| CC(=O)OC1(C(F)(F)F)Oc2ccccc2NC1=O (stereo not drawn) | 2.82 µM (active) | – |
| COc1cc(OC)c(-c2nn3c(-c4n[nH]c5c4CCC5)nnc3s2)cc1OC | – | -3.44% (inactive) and -1.31% (inactive) |
